Assay results taken from PubChem BioAssay (NCATS).

Assay: qHTS profiling of the MIPE4 collection as inhibitors of Plasmodium falciparum (DD2) proliferation (AID 743345)
Settings: P. falciparum Dd2 in erythrocytes, SYBR Green DNA, 72 h; at 28.5 µM (top of the series) unless noted
Method in brief: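 Erythrocytes infected with P. falciparum (0.3% parasitemia, 2.5% hematocrit) incubated with compounds 72 h at 37 C, 5% CO2. Lysis with saponin/Triton buffer containing SYBR Green I, overnight at room temperature in the dark; DNA fluorescence (485/535 nm) normalised to 0.29 uM artemisinin and DMSO.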

Structure (SMILES)	parasite growth remaining, % of DMSO control (lower = more inhibition)
Nc1nc(=O)n([C@H]2C[C@H](O)[C@@H](CO)O2)cc1F	95.7%
N#Cc1c(C2CCNCC2)cc(-c2c(O)cccc2OCC2CC2)nc1N	12.3%
Oc1cc2c(cc1O)C1c3ccc(O)c(O)c3OCC1(O)C2 (centres undefined)	106%
NC(=O)Nc1cc(-c2ccc(CN3CCOCC3)cc2)sc1C(N)=O	46.5%
FC(F)(F)c1ccc(Nc2nc3ccc(Oc4ccnc(-c5ncc(C(F)(F)F)[nH]5)c4)cc3[nH]2)cc1	48.6%
COC(=O)[C@@H]1CC2=CC(=O)CC[C@]2(C)[C@@]23O[C@@H]2C[C@@]2(C)[C@H](CC[C@@]24CCC(=O)O4)[C@@H]13	87.1%
COc1ccc(S(=O)(=O)Nc2cc(-c3c(O)ccc4ccccc34)c(O)c3ccccc23)cc1	94.7%
Cc1cc(C(=O)NOCCO)c(Nc2ccc(I)cc2F)n(C)c1=O	87.7%
CC(C)(C)[C@H](NC(=O)c1ccc(N)c(Cl)c1)C(=O)N1CCC[C@@H]1C(=O)N[C@H](C#N)CC(=O)O	110% [at 3.19 µM]
O=C1NCCc2[nH]c(-c3ccncc3)cc21	39%
COc1ccnc2[nH]cc(C(=O)C(=O)N3CCN(C(=O)c4ccccc4)C[C@@H]3C)c12	98%
CC(C)(O)CC[C@@H](O)[C@](C)(O)[C@H]1CC[C@@]2(O)C3=CC(=O)[C@@H]4C[C@@H](O)[C@@H](O)C[C@]4(C)[C@@H]3CC[C@]12C	110%
CCN(C(=O)c1c(O)c2c(Cl)cccc2n(C)c1=O)c1ccccc1	108%
C[C@H]1[C@@H](OC(=O)CCC(=O)O)O[C@@H]2O[C@@]3(C)CC[C@@H]4[C@H](C)CC[C@@H]1[C@@]24OO3	7.38%
Cn1cc(C[C@@H](N)C(=O)O)c2ccccc21	82.7% [at 9.64 µM]
COc1cc([C@@H]2c3cc4c(cc3[C@@H](O[C@@H]3O[C@@H]5CO[C@@H](c6cccs6)O[C@@H]5[C@H](O)[C@@H]3O)[C@H]3COC(=O)[C@H]23)OCO4)cc(OC)c1O	8.04%
Cc1coc2c1C(=O)C(=O)c1c-2ccc2c(C)cccc12	19.5%

Structure (SMILES)	parasite growth remaining, % of DMSO control (lower = more inhibition)
C=C(C)[C@@H]1CC[C@]2(C)CC[C@]3(C)[C@H](CC[C@@H]4[C@@]5(C)CC[C@H](O)C(C)(C)[C@H]5CC[C@]43C)[C@@H]12	92%
CC(=O)N[C@@H]1[C@H](O[C@@H]2c3ccc(c(Cl)c3)Oc3cc4cc(c3O[C@H]3O[C@H](CO)[C@@H](O)[C@H](O)[C@H]3NC(=O)CCCCCCCC(C)C)Oc3ccc(cc3Cl)C[C@H]3NC(=O)[C@H](N)c5ccc(O)c(c5)Oc5cc(O)cc(c5)[C@H](NC3=O)C(=O)N[C@H]4C(=O)N[C@H]3C(=O)N[C@@H]2C(=O)N[C@@H](C(=O)O)c2cc(O)cc(O[C@H]4O[C@H](CO)[C@@H](O)[C@H](O)[C@H]4O)c2-c2cc3ccc2O)O[C@H](CO)[C@@H](O)[C@@H]1O	99.1%
CC(=O)NCC(=O)N1[C@H]2CC[C@H]1c1cc(Nc3ncc(C(F)(F)F)c(NC4CCC4)n3)ccc12	15.3%
CN1C(C(=O)Nc2ccccn2)=C(O)c2sc(Cl)cc2S1(=O)=O	86.4%
CCOC(=O)N1CCN([N+]([O-])=NOc2ccc([N+](=O)[O-])cc2C#N)CC1	23.5%
O=C1NC(O)CCN1[C@@H]1O[C@H](CO)[C@H](O)[C@H]1O (some centres undefined)	97.8%
CC(C)(O)[C@H]1CC[C@@](C)([C@H]2[C@@H](O)C[C@@]3(C)[C@@H]4C[C@H](O[C@@H]5O[C@H](CO)[C@@H](O)[C@H](O)[C@@H]5O)[C@H]5C(C)(C)[C@@H](O[C@@H]6OC[C@@H](O)[C@H](O)[C@@H]6O)CC[C@@]56C[C@@]46CC[C@]23C)O1	135%
CC(C)Oc1ccc(C(=O)N[C@H](CNC(=O)CN(C)C)Cc2ccc(-c3cn4cccc([C@H](C)O)c4n3)cc2)cc1Cl	8.81%
c1cc(N[C@@H]2CCNC2)nc(-c2cnc3ccc(-c4cn[nH]c4)cn23)c1	8.57%
Nc1ccc(C(=O)Nc2cccc(-c3nc(N4CCOCC4)c4oc5ncccc5c4n3)c2)cn1	6.97%
CC[C@H]1OC(=O)[C@H](C)[C@@H](O[C@H]2C[C@@](C)(OC)[C@@H](O)[C@H](C)O2)[C@H](C)[C@@H](O[C@@H]2O[C@@H](C)C[C@H](N(C)C)[C@@H]2O)[C@](C)(O)C[C@@H](C)C(=O)[C@H](C)[C@@H](O)[C@]1(C)O	75%
O=C(NCc1ccccc1)[C@H](Cc1ccccc1)NC(=O)[C@@H]1O[C@@H]1C(=O)NCCc1ccc(O)cc1	44.7%
C#CCC(Cc1cnc2nc(N)nc(N)c2n1)c1ccc(C(=O)N[C@@H](CCC(=O)O)C(=O)O)cc1 (some centres undefined)	8.51%
COc1ccc(C=Cc2cc(OC)c(OC)c(OC)c2)cc1NC(=O)[C@H](N)CO	75.1%
CC(C)(N)c1ccc(-c2nc3ccccc3nc2-c2ccccc2)cc1	18.1%
C[C@](Cc1c[nH]c2ccccc12)(NC(=O)OC1C2CC3CC(C2)CC1C3)C(=O)NC[C@H](NC(=O)CCC(=O)O)c1ccccc1 (some centres undefined)	36.8%
COc1cc(C)c(C=CC(C)=CC=CC(C)=CC(=O)O)c(C)c1C	115%
